For 13 molecules, Potency and activity, negative = inhibition results are on record in PubChem BioAssay (NCATS).

Records with an inconclusive call do not appear. A number with no mark means an inactive call. Calls of active or inactive are those of the source. The call rests on the fitted dose curve; in most records, active means well fitted inhibition curve with a large enough effect; inconclusive means small, poorly fitted or top-dose-only effect; inactive means flat fitted curve, though single readings scatter.

A short description of assay [1]: qHTS profiling for inhibitors of Plasmodium falciparum proliferation (AID 504749).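 On activity, negative = inhibition: 0% = DMSO vehicle and full inhibition = artemisinin control.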 On all read-outs here: nearly all actives have a fitted effect of over 60% in size. To be noted: P. falciparum in erythrocytes, SYBR Green DNA, 72 h; for activity, negative = inhibition: at 28.7 µM (top of the series). The method in brief: (§1)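 Each compound contacts P. falciparum-infected red blood cells for 72 h at 37 C; lysis buffer (Tris, EDTA, saponin, Triton X, SYBR Green I) is added and fluorescence measured next morning; values normalized to controls.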
On the technique in general: qHTS replaces the single test concentration by a dilution series.

For the next assay, the system named is 7G8. The description is as above. As to conditions: P. falciparum in erythrocytes, SYBR Green DNA, 72 h; series mostly up to 28.7 µM. The method in brief: as §1
The subject of the next assay is AA1029. The assay is described as above. As to conditions: P. falciparum in erythrocytes, SYBR Green DNA, 72 h; series mostly up to 28.7 µM. The method in brief: as §1
The next assay deals with AS120. The description is as above. As to conditions: P. falciparum in erythrocytes, SYBR Green DNA, 72 h; series mostly up to 28.7 µM. The method in brief: as §1
A further assay deals with ATS189. Described as above. To be noted: P. falciparum in erythrocytes, SYBR Green DNA, 72 h; series mostly up to 28.7 µM. The method in brief: as §1
In the next assay the test system is C2A. Described as above. To be noted: P. falciparum in erythrocytes, SYBR Green DNA, 72 h; series mostly up to 28.7 µM. The method in brief:
as §1

In another assay the test system is CP185. The assay is described as above. As to conditions: P. falciparum in erythrocytes, SYBR Green DNA, 72 h; series mostly up to 28.7 µM. The method in brief: as §1
The subject of the next assay is CP191. The assay is described as above. As to conditions: P. falciparum in erythrocytes, SYBR Green DNA, 72 h; series mostly up to 28.7 µM. The method in brief:
as §1

The test system of another assay is CP192. Described as above. As to conditions: P. falciparum in erythrocytes, SYBR Green DNA, 72 h; series mostly up to 28.7 µM. The method in brief:
as §1

The next assay deals with CP194. The assay is described as above. To be noted: P. falciparum in erythrocytes, SYBR Green DNA, 72 h; series mostly up to 28.7 µM. The method in brief: as §1
The subject of the next assay is CP201. Described as above. As to conditions: P. falciparum in erythrocytes, SYBR Green DNA, 72 h; series mostly up to 28.7 µM. The method in brief: as §1
The next assay deals with CP203. The description is as above. As to conditions: P. falciparum in erythrocytes, SYBR Green DNA, 72 h; series mostly up to 28.7 µM. The method in brief: as §1
The subject of another assay is 3D7. The assay is described as above. As to conditions: P. falciparum in erythrocytes, SYBR Green DNA, 72 h; series mostly up to 28.7 µM. The method in brief:
as §1

Another assay concerns CP211. Described as above. To be noted: P. falciparum in erythrocytes, SYBR Green DNA, 72 h; series mostly up to 28.7 µM. The method in brief: as §1
The next assay deals with CP237. Described as above. As to conditions: P. falciparum in erythrocytes, SYBR Green DNA, 72 h; series mostly up to 28.7 µM. The method in brief: as §1
The test system of another assay is ATS95. The assay is described as above. As to conditions: P. falciparum in erythrocytes, SYBR Green DNA, 72 h; series mostly up to 28.7 µM. The method in brief: as §1
The test system of a further assay is CP215. Described as above. To be noted: P. falciparum in erythrocytes, SYBR Green DNA, 72 h; series mostly up to 28.7 µM. The method in brief:
as §1

The next assay relates to CP217. The description is as above. As to conditions: P. falciparum in erythrocytes, SYBR Green DNA, 72 h; series mostly up to 28.7 µM. The method in brief:
as §1
Potency means the concentration at half of the fitted maximal effect.

For `Cc1ccc2nc(N)[nH]c(=O)c2c1Sc1ccncc1`, the Potency in assay [1] (parasite line A) was 7.94 µM (active); in assay [1] (parasite line B), 11.2 µM (active); with 7G8, 5.62 µM (active); in the assay on AA1029 it was 11.2 µM (active); in the assay on AS120, 4.47 µM (active); in the assay with ATS189, 8.91 µM (active). In addition, the results for the Potency in the assay on C2A, in the assay with CP185 and with CP191 were 11.2 µM (active), 5.01 µM (active) and 2.51 µM (active), respectively. Also, the Potency result in the assay on CP192, with CP194, in the assay on CP201 and with CP203 was “inactive” each time.
`Oc1ccc(C(O)CNCCCCCCNCC(O)c2ccc(O)c(O)c2)cc1O` (stereo not given): the Potency in the assay with 7G8 is 3.55 µM (active).
As to `CCN(CC)CCNC(C(=O)OCCC(C)C)c1ccccc1` (stereo not given), the activity, negative = inhibition in assay [1] (parasite line A) is 6.18%; in [1] (parasite line B), 14.1%. For the same molecule, the Potency entry with 3D7 and with CP211 was “inactive” throughout. The figures for the Potency in the assay on 7G8, in the assay with CP203 and with CP237 were 12.6 µM (active), 9.53 µM (active) and 3.16 µM (active), respectively.
Regarding `Cc1c(Cl)cccc1Nc1ccccc1C(=O)O`, the activity, negative = inhibition in [1] (parasite line A) was -2.73%; in [1] (parasite line B), 8.76%. Besides, the Potency result in the assay on 3D7, in the assay on AA1029, in the assay with AS120, in the assay with ATS189, in the assay on ATS95 and in the assay with C2A was “inactive” each time. For the same molecule, the Potency result in the assay with CP185, in the assay on CP191, in the assay with CP192, in the assay on CP194, in the assay with CP201 and in the assay with CP203 was “inactive” in each case. Also, the Potency result with CP211, in the assay with CP215, with CP217 and in the assay on CP237 was “inactive” each time.
Regarding `CC(C(O)c1ccc(O)cc1)N1CCC(Cc2ccccc2)CC1` (stereo not given), the Potency in the assay with 7G8 was 8.91 µM (active); in the assay with AS120, 8.91 µM (active); with ATS189, 11.2 µM (active); in the assay on C2A, 10 µM (active); in the assay on CP185, 8.91 µM (active); with CP191, 7.94 µM (active). Also, the Potency with CP194 is 15.1 µM (active); with CP203 it was 12 µM (active); with CP237 it was 8.91 µM (active).
For the molecule `CCCCCCCCCCCCCCCC(=O)NCCO`, the results for the activity, negative = inhibition in assay [1] (parasite line A) and in assay [1] (parasite line B) were 5.7% and 4.77%, respectively. The Potency result in the assay with 3D7, in the assay on AA1029, in the assay with AS120, with ATS189, in the assay with ATS95 and with C2A was “inactive” throughout. The Potency result with CP185, in the assay on CP191, in the assay on CP192, in the assay with CP194, with CP201 and with CP203 was “inactive” throughout. In addition, the Potency result with CP211, with CP215, in the assay on CP217 and with CP237 was “inactive” each time.
Consider `NC(=O)N/N=C/c1ccc([N+](=O)[O-])o1`, for which the Potency is 12.6 µM (active) in [1] (parasite line A), 8.91 µM (active) in the assay with 3D7, 10 µM (active) in the assay on 7G8 and 10 µM (active) in the assay on CP237. Moreover, the Potency result in the assay with CP192 and with CP211 was “inactive” throughout.
For the molecule `COC(=O)C1=C(C)NC(C)=C(C(=O)OC)C1c1ccccc1[N+](=O)[O-]`, the activity, negative = inhibition in assay [1] (parasite line A) was -7.51%; in [1] (parasite line B), -24%. Besides, the Potency entry in the assay on 3D7, in the assay on AA1029, in the assay with AS120, with ATS189, in the assay on ATS95 and in the assay with C2A was “inactive” throughout. Also, the Potency entry with CP185, with CP191, in the assay with CP192, in the assay on CP194, with CP201 and with CP203 was “inactive” in each case. Besides, the Potency result in the assay with CP211, in the assay on CP215, with CP217 and in the assay with CP237 was “inactive” each time.
Turning to `CN1CCC[C@@H]1Cc1c[nH]c2ccc(CCS(=O)(=O)c3ccccc3)cc12`, the activity, negative = inhibition is -0.0666% in [1] (parasite line A) and -10.1% in assay [1] (parasite line B). Further, the Potency result in the assay with 3D7, in the assay with CP185 and with CP192 was “inactive” in each case. Moreover, the Potency in the assay on 7G8 was 6.31 µM (active); in the assay on CP191 it was 5.01 µM (active).
Turning to `CC(CN1c2ccccc2Sc2ccccc21)N(C)C` (stereo not given), the activity, negative = inhibition in assay [1] (parasite line A) was 8.14%; in assay [1] (parasite line B) it was -0.843%. For the same molecule, the Potency entry in the assay on 3D7, in the assay with ATS189, in the assay on C2A, in the assay on CP185, with CP191 and in the assay with CP192 was “inactive” each time. Also, the Potency result with CP194, in the assay with CP201, with CP211 and in the assay on CP217 was “inactive” each time. Besides, the Potency in the assay with 7G8 is 8.91 µM (active).
Turning to `Cc1cc(C(C#N)c2ccc(Cl)cc2)c(Cl)cc1NC(=O)c1cc(I)cc(I)c1O` (stereo not given), the activity, negative = inhibition is 8.49% in assay [1] (parasite line A) and 7.42% in assay [1] (parasite line B). Further, the Potency result with 3D7, with AA1029, with AS120, in the assay with ATS189, in the assay on ATS95 and in the assay with C2A was “inactive” each time. Further, the Potency result with CP185, in the assay on CP191, in the assay with CP192, with CP194, in the assay with CP201 and in the assay on CP203 was “inactive” each time. The Potency entry in the assay on CP211, with CP215, in the assay with CP217 and with CP237 was “inactive” throughout.
For `Cc1ccc(C(C)C)cc2c(C)ccc1-2`, the activity, negative = inhibition in [1] (parasite line A) was -17.3%; in assay [1] (parasite line B), -20.9%. The Potency result with 3D7, with AA1029, in the assay with AS120, in the assay with ATS189, with ATS95 and in the assay on C2A was “inactive” throughout. Besides, the Potency entry with CP185, in the assay on CP191, in the assay with CP192, in the assay on CP194, with CP201 and in the assay on CP203 was “inactive” throughout. Further, the Potency result in the assay on CP211, in the assay on CP217 and in the assay with CP237 was “inactive” in each case.
Turning to `CNCCC(Oc1ccc(C(F)(F)F)cc1)c1ccccc1` (stereo not given), the activity, negative = inhibition is -5.44% in assay [1] (parasite line A) and -9.25% in [1] (parasite line B). The Potency result in the assay with 3D7, with CP185, in the assay on CP192, in the assay on CP201, in the assay with CP211 and in the assay with CP217 was “inactive” each time. The Potency entry in the assay on CP237 was “inactive”. Besides, the Potency in the assay on 7G8 is 11.2 µM (active).
